Experimental data published in publication PMC4081100, “A DNA-binding-site landscape and regulatory network analysis for NAC transcription factors in Arabidopsis thaliana”.

Experiments:
Assay in all cases: universal protein binding microarray (PBM); transcription factors of Arabidopsis thaliana; high values mean tight binding
GST-ANAC092(1-176) = biological target: T1, GST-ANAC092(1-176) (Arabidopsis thaliana, UniProt Q9FKA0 1-176); details: protein: recombinant; tags: GST; chain copies: 2; dsDNA, one strand shown
T1 sequence: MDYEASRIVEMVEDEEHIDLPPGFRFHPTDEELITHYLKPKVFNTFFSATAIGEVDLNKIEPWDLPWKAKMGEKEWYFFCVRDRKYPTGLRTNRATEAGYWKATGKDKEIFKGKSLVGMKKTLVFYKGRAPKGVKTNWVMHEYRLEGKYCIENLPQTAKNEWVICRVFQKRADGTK
How it was run: (§1)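 GST-tagged NAC-domain, full-length or DNA-binding-domain proteins were induced in cells, with zinc acetate added for zinc-finger proteins. They were purified on glutathione–Sepharose 4B and quantified by A280 or anti-GST western blot. Each was applied at 200 to 500 nM final, in duplicate, to custom all-10-mer Agilent 4 × 180K arrays made double-stranded by primer extension, with gapped and ungapped 8-mers scored. Binding is the normalised enrichment score (E-score).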

GST-NTL6(1-168) = GST-NTL6(1-168) (Arabidopsis thaliana, UniProt Q9SCK6 1-168); details: protein: recombinant; tags: GST; chain copies: 2; dsDNA, one strand shown
Sequence of GST-NTL6(1-168) (Q9SCK6 1-168): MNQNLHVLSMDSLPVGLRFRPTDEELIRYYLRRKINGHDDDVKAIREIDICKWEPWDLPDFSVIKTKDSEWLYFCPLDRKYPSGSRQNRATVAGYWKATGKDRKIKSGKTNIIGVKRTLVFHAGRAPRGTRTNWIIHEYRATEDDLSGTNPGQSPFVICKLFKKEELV
How it was run: as §1

GST-ANAC019 NAC domain = biological target: T2, GST-ANAC019 NAC domain (Arabidopsis thaliana, UniProt Q9C932 14-162); details: protein: recombinant; tags: GST; chain copies: 2; dsDNA, one strand shown
T2 sequence: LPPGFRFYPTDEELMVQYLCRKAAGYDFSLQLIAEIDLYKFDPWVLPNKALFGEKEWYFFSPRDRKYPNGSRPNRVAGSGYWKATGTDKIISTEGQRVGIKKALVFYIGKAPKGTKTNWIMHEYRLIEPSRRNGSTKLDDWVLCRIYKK
How it was run: as §1

[1] = biological target: T3, GST-ANAC092(1-285) full length (Arabidopsis thaliana, UniProt Q9FKA0 1-285); details: protein: recombinant; tags: GST; chain copies: 2; dsDNA, one strand shown
T3 sequence: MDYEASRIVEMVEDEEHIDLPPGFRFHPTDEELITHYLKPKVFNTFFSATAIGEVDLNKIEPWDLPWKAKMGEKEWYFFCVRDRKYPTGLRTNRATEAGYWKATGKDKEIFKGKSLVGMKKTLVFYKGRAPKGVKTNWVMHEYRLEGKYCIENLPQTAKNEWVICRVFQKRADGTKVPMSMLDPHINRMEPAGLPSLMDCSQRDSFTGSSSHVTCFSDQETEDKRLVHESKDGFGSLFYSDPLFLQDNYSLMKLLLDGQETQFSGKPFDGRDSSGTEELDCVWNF
How it was run: as §1

GST-NTL8 NAC domain = biological target: T4, GST-NTL8 NAC domain (Arabidopsis thaliana, UniProt Q9XIN7 14-156); details: protein: recombinant; tags: GST; chain copies: 2; dsDNA, one strand shown
T4 sequence: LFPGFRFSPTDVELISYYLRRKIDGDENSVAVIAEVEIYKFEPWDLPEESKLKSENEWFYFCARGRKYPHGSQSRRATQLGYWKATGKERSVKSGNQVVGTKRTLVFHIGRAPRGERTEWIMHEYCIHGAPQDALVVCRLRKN
How it was run: as §1

GST-SND1(1-203) = biological target: T5, GST-SND1(1-203) (Arabidopsis thaliana, UniProt Q9LPI7 1-203); details: protein: recombinant; tags: GST; chain copies: 2; dsDNA, one strand shown
T5 sequence: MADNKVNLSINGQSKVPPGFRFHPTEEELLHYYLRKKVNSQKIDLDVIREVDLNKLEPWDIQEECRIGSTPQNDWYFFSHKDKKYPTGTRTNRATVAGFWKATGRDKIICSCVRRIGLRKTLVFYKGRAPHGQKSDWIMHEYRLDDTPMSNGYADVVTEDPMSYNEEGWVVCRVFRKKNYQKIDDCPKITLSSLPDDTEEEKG
How it was run: as §1

GST-VND3 NAC domain = biological target: T6, GST-VND3 NAC domain (Arabidopsis thaliana, UniProt Q9FH59 12-162); details: protein: recombinant; tags: GST; chain copies: 2; dsDNA, one strand shown
T6 sequence: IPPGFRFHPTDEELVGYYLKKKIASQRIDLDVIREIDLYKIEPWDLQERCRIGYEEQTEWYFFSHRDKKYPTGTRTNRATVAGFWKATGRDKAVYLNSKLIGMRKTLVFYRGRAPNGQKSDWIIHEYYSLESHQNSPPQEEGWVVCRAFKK
How it was run: as §1

GST-ATAF1 NAC domain = biological target: T7, GST-ATAF1 NAC domain (Arabidopsis thaliana, UniProt Q39013 7-158); details: protein: recombinant; tags: GST; chain copies: 2; dsDNA, one strand shown
T7 sequence: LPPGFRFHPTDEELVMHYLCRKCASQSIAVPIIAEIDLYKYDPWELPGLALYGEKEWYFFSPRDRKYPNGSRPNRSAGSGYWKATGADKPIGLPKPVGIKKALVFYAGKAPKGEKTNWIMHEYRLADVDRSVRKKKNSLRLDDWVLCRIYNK
How it was run: as §1

GST-NST2(1-184) = biological target: T8, GST-NST2(1-184) (Arabidopsis thaliana, UniProt Q9M274 1-184); details: protein: recombinant; tags: GST; chain copies: 2; dsDNA, one strand shown
T8 sequence: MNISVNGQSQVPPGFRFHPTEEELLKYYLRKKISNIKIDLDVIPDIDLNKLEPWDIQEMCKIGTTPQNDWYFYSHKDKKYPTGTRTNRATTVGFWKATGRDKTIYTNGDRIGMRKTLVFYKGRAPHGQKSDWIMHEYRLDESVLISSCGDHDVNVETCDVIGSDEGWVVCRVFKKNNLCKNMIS
How it was run: as §1

GST-ANAC055(1-171) = biological target: T9, GST-ANAC055(1-171) (Arabidopsis thaliana, UniProt Q9LDY8 1-171); details: protein: recombinant; tags: GST; chain copies: 2; dsDNA, one strand shown
T9 sequence: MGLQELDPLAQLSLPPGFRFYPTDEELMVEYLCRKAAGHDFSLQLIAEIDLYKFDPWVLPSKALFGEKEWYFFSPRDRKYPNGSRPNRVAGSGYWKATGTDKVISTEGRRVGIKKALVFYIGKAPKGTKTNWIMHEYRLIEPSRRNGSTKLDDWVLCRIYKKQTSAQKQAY
How it was run: as §1

GST-NAP(1-166) = biological target: T10, GST-NAP(1-166) (Arabidopsis thaliana, UniProt O49255 1-166); details: protein: recombinant; tags: GST; chain copies: 2; dsDNA, one strand shown
T10 sequence: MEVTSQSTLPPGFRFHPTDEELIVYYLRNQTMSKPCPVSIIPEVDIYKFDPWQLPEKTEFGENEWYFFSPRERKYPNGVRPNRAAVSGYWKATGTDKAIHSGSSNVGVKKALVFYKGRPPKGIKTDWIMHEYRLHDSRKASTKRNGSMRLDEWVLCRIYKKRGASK
How it was run: as §1

GST-VND7 NAC domain = biological target: T11, GST-VND7 NAC domain (Arabidopsis thaliana, UniProt Q9C8W9 9-158); details: protein: recombinant; tags: GST; chain copies: 2; dsDNA, one strand shown
T11 sequence: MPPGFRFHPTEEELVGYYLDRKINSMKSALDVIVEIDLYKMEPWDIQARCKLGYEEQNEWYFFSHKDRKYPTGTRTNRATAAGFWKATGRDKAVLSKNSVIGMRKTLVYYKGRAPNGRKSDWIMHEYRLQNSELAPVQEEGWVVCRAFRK
How it was run: as §1

GST-WRKY1(266-371) = GST-WRKY1(266-371) (Arabidopsis thaliana, UniProt Q9SI37 266-371); details: protein: recombinant; tags: GST; dsDNA, one strand shown
Sequence of GST-WRKY1(266-371) (Q9SI37 266-371): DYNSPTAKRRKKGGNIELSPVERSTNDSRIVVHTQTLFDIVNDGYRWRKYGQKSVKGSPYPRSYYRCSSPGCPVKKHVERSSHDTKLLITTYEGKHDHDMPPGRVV
How it was run: as §1

| Sequence | binding signal (GST-ANAC092(1-176)) [E-score] | binding signal (GST-NTL6(1-168)) [E-score] | binding signal (GST-ANAC019 NAC domain) [E-score] | binding signal [1] [E-score] | binding signal (GST-NTL8 NAC domain) [E-score] | binding signal (GST-SND1(1-203)) [E-score] | binding signal (GST-VND3 NAC domain) [E-score] | binding signal (GST-ATAF1 NAC domain) [E-score] | binding signal (GST-NST2(1-184)) [E-score] | binding signal (GST-ANAC055(1-171)) [E-score] | binding signal (GST-NAP(1-166)) [E-score] | binding signal (GST-VND7 NAC domain) [E-score] | binding signal (GST-WRKY1(266-371)) [E-score] |
| --- | --- | --- | --- | --- | --- | --- | --- | --- | --- | --- | --- | --- | --- |
| CAGGGAAA | 0.141 | 0.0693 | 0.115 | 0.102 | 0.407 | 0.0967 | 0.0593 |  |  |  |  |  |  |
| AAGGTAAG | 0.0968 | 0.306 | 0.175 | 0.225 | 0.402 | 0.2 | 0.113 | 0.11 | 0.144 |  |  |  |  |
| AAGTCATC |  | 0.233 |  | 0.213 | 0.0978 | 0.242 |  |  | 0.089 | 0.0818 | 0.0606 | 0.11 | 0.406 |
| CAAGTCAG |  |  |  | 0.11 |  | 0.0706 | 0.0527 |  |  |  |  |  | 0.417 |
| AAGGAATG | 0.153 | 0.422 | 0.0613 | 0.115 | 0.293 | 0.227 |  | 0.07 | 0.196 | 0.0506 |  | 0.0905 | 0.0844 |
| GTAGTCAA |  | 0.0675 |  |  |  | 0.0829 | 0.134 | 0.191 | 0.112 | 0.168 | 0.0663 |  | 0.478 |
| AAGGAATC | 0.172 | 0.42 |  | 0.251 | 0.328 | 0.292 | 0.0823 | 0.0816 | 0.0867 |  |  |  |  |
| CCGTCAAA |  |  | 0.164 |  |  | 0.148 | 0.0953 |  |  |  |  |  | 0.409 |
| ACGTTATC | 0.384 |  |  | 0.431 |  | 0.423 | 0.208 | 0.17 | 0.299 | 0.0511 | 0.162 |  |  |
| CCACGCTA | 0.405 |  | 0.155 | 0.432 | 0.0925 | 0.329 | 0.0665 |  | 0.219 |  |  |  |  |
| ACACTCCA | 0.398 |  | 0.0899 | 0.429 |  | 0.278 | 0.0605 | 0.17 | 0.226 | 0.15 |  |  |  |
| TGACTCAA |  | 0.118 |  | 0.131 |  | 0.0975 | 0.113 | 0.0764 |  |  |  |  | 0.419 |
| CAGTCAAA | 0.125 | 0.0796 | 0.0978 | 0.0634 | 0.104 | 0.124 |  | 0.11 |  | 0.063 | 0.0821 | 0.0973 | 0.478 |
| CACTCAAC | 0.4 | 0.0871 | 0.151 | 0.424 |  | 0.243 | 0.089 | 0.0909 | 0.237 | 0.139 |  |  |  |
| TGAAGTCA |  | 0.229 |  | 0.133 | 0.165 | 0.196 | 0.0873 |  | 0.0789 |  |  |  | 0.426 |
| ACACGCCT | 0.319 |  | 0.189 | 0.411 |  | 0.0623 | 0.0938 | 0.212 |  | 0.173 |  |  |  |
| GTTTCCTA | 0.118 | 0.0734 | 0.158 | 0.179 | 0.404 | 0.106 | 0.179 | 0.212 | 0.169 | 0.133 | 0.118 |  |  |
